Active and inactive are the calls of the source. Calls follow the shape of the dose curve; as a rule, active = well fitted curve in the direction sought with a large enough effect; inconclusive = small, poorly fitted or top-dose-only effect, or effect the other way, or another doubt; inactive = no such curve, though single readings can be large or run the other way.
What follows are compounds tested against Beta-2 adrenergic receptor (Homo sapiens) (UniProt P07550) (assay: qHTS validation assay of beta-arrestin-biased ligands of beta2-adrenergic receptor (AID 485366; also: 0% is about no effect)). Conditions: cell-based beta-arrestin recruitment to ADRB2, qHTS; series mostly up to 46.1 µM; activation: at the top concentration.
From the text: NIH Molecular Libraries Probe Production Network [MLPCN]
NIH Chemical Genomics Center [NCGC]
PI: Bryan Roth and Bob Lefkowitz
The concept of biased agonism is an emerging concept of molecular pharmacology which proposes that seven transmembrane receptors (7TMRs) or G protein-coupled receptors (GPCRs), exist in multiple signaling conformations and complexes and that ligands (either agonists or antagonists) can induce signaling biased responses for distinct signal transduction cascades.
Furthermore, accumulating evidence over the last decade has drawn attention to a novel function of beta-arrestins as signal transducers that scaffold various signaling molecules upon activation of 7TMRs. […] This beta-arrestin-biased signaling presumably leads to distinct physiological outcomes from those by G protein activation.
Additionally, the active receptor conformations which […] on this beta-arrestin signaling are likely different from those activating G protein signaling
The goal of this screening project will be to discover and optimize novel beta-arrestin-biased ligands for beta2-AR signaling. A luminescent cell-based assay for beta2-AR-mediated agonism, known as the Tango assay, has been validated in which ligand binding of a recombinant beta2-AR and subsequent recruitment of a recombinant beta-arrestin lead to the release of the transcriptional activator tTA, which upregulates transcription of a tTA-responsive luciferase gene. […] Compounds were screened as a concentration-titration series that ranged from 46 microM to 0.6 nM.
NCGC Assay Protocol Summary:
Tango cells were dispensed into white, solid, tissue-culture-treated 1536-well plates at 1500 cells/well in DMEM, containing 1% fetal bovine serum (FBS). Then, 23 nL of compounds or DMSO were delivered to each well using a pin tool. Plates were incubated at 37 degrees C, 5% CO2 for 18 hr. Then 2.5 uL luminescent substrate mix (in-house prepared: 150 mM Tris-Cl, pH 7.6, 3 mM MgCl2, 1% Triton X-100, 5 mM DTT, 0.5 mM CoA, 0.15 mM ATP, 0.44 mM D-luciferin, final concentrations) was added to each well. Plates were then incubated for 15 minutes at room temperature, and subsequently measured on a ViewLux plate reader for luminescent signal using a clear filter with a 10 second exposure and 2x binning. The %Activity was determined from the corrected luminescence values.
Concentration-response curves were fitted to the signals arising from the resulting luminescence. The concentration-effect curves were then classified based on curve quality (r2), response magnitude and degree of measured activity, and compounds were subsequently categorized based on their curve class.
Keywords: biased agonism, beta2-AR, beta-arrestin, GPCR, 7TMR, Tango, luminescence, MLSMR, MLPCN, NIH Roadmap, qHTS, NCGC

Beta-2 adrenergic receptor (Homo sapiens), sequence (P07550 whole entry, looked up): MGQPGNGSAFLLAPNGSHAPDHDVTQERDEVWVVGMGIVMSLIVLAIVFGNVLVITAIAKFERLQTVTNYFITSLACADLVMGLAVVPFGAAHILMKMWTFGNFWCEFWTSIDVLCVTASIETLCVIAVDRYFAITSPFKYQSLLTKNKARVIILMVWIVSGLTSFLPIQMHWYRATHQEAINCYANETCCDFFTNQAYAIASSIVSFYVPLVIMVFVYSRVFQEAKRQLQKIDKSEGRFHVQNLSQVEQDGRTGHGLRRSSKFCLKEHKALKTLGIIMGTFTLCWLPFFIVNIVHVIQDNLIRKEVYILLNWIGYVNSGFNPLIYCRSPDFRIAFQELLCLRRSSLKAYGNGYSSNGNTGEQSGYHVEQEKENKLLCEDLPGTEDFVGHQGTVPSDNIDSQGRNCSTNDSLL

Compound | activation
COc1cc2nc(N(C)CCCNC(=O)C3CCCO3)nc(N)c2cc1OC (stereo not given) | 0.396% (inactive)
CC12CC3CC(C)(C1)CC(N)(C3)C2 | 0.0367% (inactive)
COc1ccc(CCN(C)CCCC(C#N)(c2ccc(OC)c(OC)c2)C(C)C)cc1OC (stereo not given) | 1.01% (inactive)
COc1ccccc1OCC(O)CN1CCN(CC(=O)Nc2c(C)cccc2C)CC1 (stereo not given) | 0.167% (inactive)
COc1cc2c(c(OC)c1OC)-c1ccc(OC)c(=O)cc1[C@@H](NC(C)=O)CC2 | -0.15% (inactive)
NS(=O)(=O)c1cc2c(cc1Cl)NCNS2(=O)=O | -0.269% (inactive)
Cn1ccc2cc3c(cc21)CCN3C(=O)Nc1cccnc1 | 1.64% (inactive)
CCc1cccc2c3c([nH]c12)C(CC)(CC(=O)O)OCC3 (stereo not given) | -0.405% (inactive)
O=C(CCCN1CCC(O)(c2ccc(Cl)cc2)CC1)c1ccc(F)cc1 | -0.305% (inactive)
O=C(Nc1ccc([N+](=O)[O-])cc1Cl)c1cc(Cl)ccc1O | 0.665% (inactive)
OCCN1CCN(CCCN2c3ccccc3Sc3ccc(C(F)(F)F)cc32)CC1 | -0.675% (inactive)
CN1CCN(CCCN2c3ccccc3Sc3ccc(Cl)cc32)CC1 | -0.985% (inactive)
CCOC(=O)c1ncn2c1CN(C)C(=O)c1cc(F)ccc1-2 | -1.11% (inactive)
Cc1ccc(C(=O)Nc2ccc(S(=O)(=O)O)c3cc(S(=O)(=O)O)cc(S(=O)(=O)O)c23)cc1NC(=O)c1cccc(NC(=O)Nc2cccc(C(=O)Nc3cc(C(=O)Nc4ccc(S(=O)(=O)O)c5cc(S(=O)(=O)O)cc(S(=O)(=O)O)c45)ccc3C)c2)c1 | 0.55% (inactive)
CCCNCC(O)COc1ccccc1C(=O)CCc1ccccc1 (stereo not given) | -0.59% (inactive)
CC[N+](CC)(CC)CCOc1cccc(OCC[N+](CC)(CC)CC)c1OCC[N+](CC)(CC)CC | 0.467% (inactive)
CN1CCN2c3ccccc3Cc3ccccc3C2C1 (stereo not given) | -0.0509% (inactive)
NCCCCCC(=O)O | 0.113% (inactive)
Nc1nnc(-c2cccc(Cl)c2Cl)c(N)n1 | 0.179% (inactive)
COC(=O)Nc1nc2ccc(C(=O)c3cccs3)cc2[nH]1 | 0.0368% (inactive)

Compound | activation
CC(C)Cc1ccc(C(C)C(=O)O)cc1 (stereo not given) | 1.64% (inactive)
O=C(c1ccc(OCCN2CCCCC2)cc1)c1c(-c2ccc(O)cc2)sc2cc(O)ccc12 | -0.405% (inactive)
CC(C)C(=O)Nc1ccc([N+](=O)[O-])c(C(F)(F)F)c1 | -0.497% (inactive)
Fc1ccc([C@@H]2CCNC[C@H]2COc2ccc3c(c2)OCO3)cc1 | 0.471% (inactive)
C[C@](N)(Cc1ccc(O)c(O)c1)C(=O)O | -0.3% (inactive)
COc1cc2nc(N3CCN(C(=O)c4ccco4)CC3)nc(N)c2cc1OC | 0.484% (inactive)
CN(C)CCCN1c2ccccc2CCc2ccc(Cl)cc21 | 0.0222% (inactive)
Clc1ccc(C(c2ccccc2Cl)C(Cl)Cl)cc1 (stereo not given) | 1.28% (inactive)
CCN1CCCC1CNC(=O)c1cc(S(=O)(=O)CC)c(N)cc1OC (stereo not given) | 0.0118% (inactive)
Nc1ccn([C@H]2CC[C@@H](CO)O2)c(=O)n1 | 12.9% (inactive)
CCC1(c2ccccc2)C(=O)NCNC1=O | -0.0269% (inactive)
Cn1c(=O)c2c(ncn2C)n(C)c1=O | 0.253% (inactive)
CC(CCc1ccc(O)cc1)NCCc1ccc(O)c(O)c1 (stereo not given) | 3.46% (inactive)
Cc1cc(C(C)(C)C)c(O)c(C)c1CC1=NCCN1 | -0.708% (inactive)
O=C1N(c2ccccc2)c2ccccc2C1(Cc1ccncc1)Cc1ccncc1 | -0.219% (inactive)
CN1CCC(=C2c3ccccc3C=Cc3ccccc32)CC1 | 0.155% (inactive)
NC12CC3CC(CC(C3)C1)C2 | 0.491% (inactive)
COc1ccc2c(c1)c(CC(=O)O)c(C)n2C(=O)c1ccc(Cl)cc1 | 0.106% (inactive)
COc1ccc(C2CNC(=O)C2)cc1OC1CCCC1 (stereo not given) | -0.117% (inactive)
CCC1(C)CC(=O)NC1=O (stereo not given) | 0.195% (inactive)

Reference: PubChem BioAssay (NCATS)
